Compound activity as filed in PubChem.
This is a sample that favours compounds with a hit; in the whole collection about 5.5% have one here.
Mito fusion act: inhibitors of mitochondrial division or activators of mitochondrial fusion; S. cerevisiae fusion-defective mutant growth rescue, CellTiterGlo 48 h; Potency, µM (titrated, usually from 46.1 µM), for the others: top-dose growth rescue (activation), hits mostly activators; 0.23% of 320,000 active; AID 485298; also: % of control where 0% means no effect; nearly all actives have a fitted effect of over 45% in size
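S. cerevisiae fusion-defective temperature-sensitive mutants (e.g. fzo1-1, mgm1-5) grown 48 h at 37C in YPEG (ethanol/glycerol non-fermentable) medium with 23 nl compound per well; growth rescue read as CellTiterGlo luminescence.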
uPA generation: cell surface uPA generation inhibition. cell surface uPA generation assay, qHTS. Potency, µM (series often up to 38.3 µM), for the others: top-dose activity change, negative = inhibition, actives largely listed as inhibitors. 0.31% of 330,000 active; active = well fitted inhibition curve with a large enough effect; inconclusive = small, poorly fitted or top-dose-only effect; inactive = no such curve, though single readings can be large or run the other way; tested in mouse RAW 264.7 cells; also: % is scaled to controls: 0 for no effect and ±100 for the full control effect; nearly all actives have a fitted effect of over 55% in size
VP16 counter: counter-screen for ROR gamma inhibitors: Gal4-VP16 reporter; Drosophila S2 Gal4-VP16 UAS-luciferase, luminescence, 20 h; Potency, µM (top dose mostly 53.6 µM), inactives show at the top dose activity, negative = inhibition, hits mostly inhibitors; 3.5% of 310,000 active; AID 2546;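 also: Gal4-VP16 expression switched on by copper sulfate through the metallothionein promoter; % is scaled to controls: 0 for no effect and ±100 for the full control effect; nearly all actives have a fitted effect of over 50% in size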
RORg inh: ROR gamma (mouse) transcription inhibition | P51450 | Drosophila S2 Gal4-RORgamma UAS-luciferase reporter, 20 h | Potency, µM (doses to about 53.6 µM), inactives show at the top dose activity change, negative = inhibition, most hits filed as inhibitors | 5.4% of 310,000 active; also: % is scaled to controls: 0 for no effect and ±100 for the full control effect; nearly all actives have a fitted effect of over 60% in size
Target sequence (P51450 whole entry, looked up, the tested form may be a part): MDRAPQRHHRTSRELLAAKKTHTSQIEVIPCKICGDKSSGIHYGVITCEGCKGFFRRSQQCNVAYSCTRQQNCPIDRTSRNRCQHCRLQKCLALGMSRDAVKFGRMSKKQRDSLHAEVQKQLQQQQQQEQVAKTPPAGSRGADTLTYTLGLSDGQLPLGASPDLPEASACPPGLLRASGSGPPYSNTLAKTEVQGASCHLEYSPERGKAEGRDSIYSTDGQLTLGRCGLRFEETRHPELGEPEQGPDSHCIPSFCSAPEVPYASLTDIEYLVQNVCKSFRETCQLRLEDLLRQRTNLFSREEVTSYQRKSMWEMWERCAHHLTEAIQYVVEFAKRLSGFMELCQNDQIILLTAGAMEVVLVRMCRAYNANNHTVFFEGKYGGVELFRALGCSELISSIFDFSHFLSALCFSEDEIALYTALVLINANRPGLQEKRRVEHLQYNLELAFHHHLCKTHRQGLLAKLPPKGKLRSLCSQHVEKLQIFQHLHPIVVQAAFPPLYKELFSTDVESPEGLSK
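Drosophila Schneider cells stably carrying a metallothionein-driven Gal4 DBD–ROR gamma fusion and a UAS-Photinus luciferase reporter were exposed to compound for 1 hr, then induced with copper sulfate (700 uM final) for 20 hr at ambient temperature before luminescence reading.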
BCR signal inh: chronic active BCR signaling inhibition | ABC-DLBCL IkBa-CBG/CBR reporter, luminescence ratio, 4 h | Potency, µM (top dose mostly 46.1 µM), for inactives: at the highest dose activity change, negative = inhibition, usual class: inhibitors | 0.05% of 340,000 active; active = well fitted inhibition curve with a large enough effect in the signal ratio, with a control signal flat, not every such curve was filed as active; inconclusive = small, poorly fitted or top-dose-only effect, or effect the other way, or a change in a side signal; the % refers to the signal ratio;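 also: plate controls were basal doxycycline-induced cells for no effect and cells given 10 µM MG132 for full effect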
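Compounds up to 46 uM were incubated four hours with TMD8 cells whose green CBG68 luciferase is fused to IkappaBalpha; red CBR luminescence normalised the signal, and concentration-effect curves were fitted to fusion, red and ratio data.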
a7 integrin act: activators of alpha7 integrin expression for muscular dystrophy. Potency, µM (series often up to 38.3 µM), without a hit: at the highest dose activation, actives largely listed as activators. 0.064% of 350,000 active. AID 624291. alpha7betagal myoblasts, beta-gal FDG fluorescence, 48 h;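 also: 100% = response of the positive control SU9516; nearly all actives have a fitted effect of over 60% in size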
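alpha7betagal+/- myoblasts (passage 13, 250/well) treated 48 h at 37C with compounds at 1:260 dilution of DMSO stock. Lysed, then beta-galactosidase activity read as FDG fluorescence (ex 480/em 540) after 30 min, with pre-read for autofluorescence.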
Starred values were filed as active, the others as inactive; ? = inconclusive; . = no result given; [ ] = remark or other dose. Unless noted, calls follow the shape of the dose curve; as a rule, active = well fitted curve in the direction sought with a large enough effect; inconclusive = small, poorly fitted or top-dose-only effect, or another doubt; inactive = no such curve, though single readings can be large; an effect the other way counts as inactive or inconclusive. Potency is read from the fitted curve at half-maximal effect.

SMILES	Mito fusion act	uPA generation	VP16 counter	RORg inh	BCR signal inh	a7 integrin act
CC(C)N1CC(C(=O)Nc2cc(Cl)cc(Cl)c2)CC1=O (centres undefined)	-1%	7.1µM*	-5%	-13%	-7%	-5%
CCN1C(=O)[C@H]2[C@H]3[C@H](O)[C@H](O)C/C(=N/OC)[C@@H]3CC[C@@H]2C1=O	.	.	-3%[10 µM]	-3%[10 µM]	.	.
Cc1ccc(S(=O)(=O)N2CCC(C(=O)OCC(=O)N(C)CC(=O)Nc3ccc(F)cc3)CC2)cc1C	-3%	0%	.	.	?	17%
Cc1ccc(-c2nc(=S)c3c(n2Cc2ccco2)CC(C)(C)OC3)cc1	-4%	-11%	16µM*	2.8µM*	7%	-52%
Cc1cc(OCC(=O)NC(C)(C)C)ccc1Cl	5%	3%	7%	2%	?	8%
COc1ccc(CCNc2ncnc3sc(C)cc23)cc1OC	-2%	-8%	0.4µM*	?	-1%	-37%
O=C(c1ccco1)N1N=C(c2ccncc2)CC1(O)C(F)(F)F (centres undefined)	3%	2%	2%	10%	-15%	-5%
CCCc1ccc(/C=C2\C(=O)c3ccccc3C(O)=C2C(=O)OCC)cc1	-1%	.	?	11µM*	?	.
COCCNC(=S)NN(c1ccccc1)c1ccccc1	-12%	4%	?	7.9µM*	2%	-9%
O=C(Nc1ccc(F)cc1F)c1cc2ccccc2oc1=O	-2%	-3%	2%	0%	5%	-34%
CCOc1cc(CNc2ccc(N3CCCCC3)cc2)cc(Br)c1OCC(=O)NC(C)(C)C	6%	-3%	-27%	-33%	?	-50%
CC(C)[N+](C)(C)CC(O)COc1cccc2ccccc12 (centres undefined)	.	.	-5%	0%	.	.
COc1ccc(Cl)cc1NC(=S)NN1CCOCC1	-12%	-1%	?	5µM*	2%	12%
O=C(Nc1cccc(S(=O)(=O)N2CCCCC2)c1)c1ccc([N+](=O)[O-])o1	9%	-17%	?	10µM*	?	-46%
Cc1cc(=S)[nH]c2ccccc12	?	-1%	-2%	?	-5%	0%
Cc1cccc(N(C)S(=O)(=O)c2nnc(NC(=O)C3CCCCC3)s2)c1	-4%	.	.	.	10%	.
Cc1nc(SCC(=O)NCc2ccco2)nc(C)c1C	-16%	1%	-4%	7.1µM*	2%	18%
Oc1ccc(NC(=S)N=Nc2c(O)[nH]c3ccc(Br)cc23)cc1	3%	0%	?	10µM*	?	-8%
CC(C)(C)NC(=O)C(c1ccc(I)cc1)N(CCN1CCOCC1)C(=O)CCCNC(=O)c1ccccc1 (centres undefined)	.	.	-7%	2%	.	.
CC(=O)Nc1ccc(N/C=C/C(=O)c2ccco2)cc1	-10%	-4%	?	?	?	-4%
COc1ccccc1CCNC(=O)C(=O)NCC(c1ccco1)S(=O)(=O)c1ccccc1 (centres undefined)	.	.	.	.	0%	.
C/C(CC(=O)Nc1cc(C)ccn1)=N\NC(=O)c1ccccc1C	5%	-7%	?	8.9µM*	?	1%
COc1ccc(NC(=S)N(CCC(C)C)C(C)c2ccncc2)cc1 (centres undefined)	-3%	10%	?	?	0%	10%
C/C(=N/NC(=O)c1ccc(Cl)s1)c1cccnc1	-4%	3%	?	13µM*	?	12%
Cc1c(C(=O)NN)[nH]c2ccc([N+](=O)[O-])cc12	-2%	-2%	?	11µM*	?	16%
SMILES	Mito fusion act	uPA generation	VP16 counter	RORg inh	BCR signal inh	a7 integrin act
CC(=O)OCC(=O)Nc1ccc([N+](=O)[O-])cc1Cl	15%	-1%	7%	-40%	?	3%
CCN(CC)c1ccc(N=Cc2ccc([N+](=O)[O-])o2)cc1	-7%	-6%	22µM*	?	-1%	-40%
NC(N)=N/N=C/c1ccc(OCc2ccccc2)cc1	4%	-26%	10µM*	-32%	?	-61%
Cc1ccc(C)c(NC(=S)NC(C)C(c2ccccc2)N2CCN(C)CC2)c1 (centres undefined)	6%	-5%	-17%	13µM*	?	-26%
Cc1cc2c(c(=O)o1)C1O[C@](CCCCN3C(=O)c4ccccc4C3=O)(Cc3cc(C#N)ccc31)O2	1%[9.22 µM]	.	1%[10 µM]	5%[10 µM]	?	.
Cc1ccc2c(=O)n3c(nc2c1)C(CC(C)C)NC(=O)c1cccnc1-3 (centres undefined)	.	.	.	.	.	13%
CCOc1ccc(-c2c(C(=O)N/N=C/c3sccc3C)nnn2-c2nonc2N)cc1	5%	17%	8.9µM*	3.2µM*	13%	0%
COc1cc(OC)c2c(C)cc(=O)oc2c1C(CCN1CCCC(C)C1)c1ccc(N(C)C)cc1 (centres undefined)	.	.	4%	-27%	.	.
Oc1ccccc1C1Nc2cccc3cccc(c23)N1	-1%	5%	-15%	16%	-1%	-20%
COc1cc(/C=C/c2ccc3cccc(O)c3n2)cc(Cl)c1OC	-16%	-10%	4.5µM*	0.79µM*	?	-57%
CCC(NC(=O)Nc1nccs1)(C(F)(F)F)C(F)(F)F	0%	1%	0%	1%[10 µM]	0%	-4%
CC(C)C(C)(C)C(C)(C)C(C)(C)S	.	.	-6%	2%	.	.
CC(C)(C)NC(=O)CN(Cc1ccccc1)S(=O)(=O)c1ccccc1	4%	-1%	1%	0%	-1%	6%
COC(=O)C1=C(C)N(C)C(=S)NC1c1ccc(Cl)cc1 (centres undefined)	-1%	2%	11µM*	7.9µM*	6%	-18%
S=c1ccss1	.	.	?	13µM*	.	.
COc1ccc(/C=N/Nc2nc(C)nc(N)n2)cc1	6%	-2%	6%	-7%	4%	-8%
CCN(c1ccccc1)S(=O)(=O)c1cc(C(=O)Nc2ccc(Br)cc2)ccc1F	2%	-14%	13µM*	17%	?	-54%
Cc1cc2cc(CNC(=S)Nc3ccc(OC(F)(F)F)cc3)ccc2[nH]1	2%	-7%	?	18µM*	-13%	-14%
COc1ccc2[nH]cc(CCNc3nc(-c4ccccc4OC)nc4ccccc34)c2c1	.	.	-23%	-35%	.	.
CCNc1nc(N2CCOCC2)nc(N(c2ccccc2)c2ccccc2)n1	-1%	0%	3%	42%	3%	20%
